Experimental data taken from PubChem BioAssay (NCI).
Compounds without any hit were thinned out: in the full panel of roughly 83,000, 20% have a hit.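 Plates (96-well) were seeded with cells, treated with compound at one concentration, and incubated for 48 hours before percent growth was determined.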 A number with no mark means an inactive call. Activity calls are given as the source filed them.

Each molecule was assayed on SK-MEL-5 melanoma (assay: NCI-60 one-dose screen, 48 h (100 = growth as untreated, 0 = no growth, -100 = all killed)). Conditions: 10 µM unless noted.
Protocol: Growth inhibition of the SK-MEL-5 human tumor cell line is measured as a screen for anti-cancer activity. Cells are grown in 96 well plates and exposed to the test compound for 48 hours. Compounds are tested at a single concentration, which is 10^-5 M for most compounds. The reported endpoint is percent growth (GI% or GIPRCNT), where numbers from 0 - 100% represent growth inhibition, and numbers from -100% - 0 represent cell death. For example, a value of 40 represents 60% growth inhibition. A value of 0 means no net growth occurred over the course of the experiment. A value of -40 indicates 40% of cells at the beginning of the experiment died by the end of the experiment. A value of -100 means all cells are dead at the end of the experiment.
NCI-60 Human Tumor Cell Lines Screen was performed using the standard one-dose NCI protocol, which is described in more detail at https://dtp.cancer.gov/discovery_development/nci-60/default.htm.
Compounds with GIPRCNT values below 10 were considered active. Activity score was based on GIPRCNT using the following formula: […]
Score is 0 for GIPRCNT values of 100 or above, 50 for GIPRCNT values of 0, and 100 for GIPRCNT values of -100.

Row | SMILES | growth
1 | CCCCCCNC(=O)c1cc(NCc2cc(O)ccc2O)ccc1O | 90%
2 | Cc1[nH]c(-c2nc3ccccc3[nH]2)c(C)c1C(=O)NNc1ccc(Cl)cc1 | 98.2%
3 | CCO/C=N/C1=C(C#N)C(c2ccc(OC)cc2)c2c(c3ccccc3n(C)c2=O)O1 (stereo not given) | 102%
4 | CN(C)c1ccc(/C=C/c2c(F)cccc2F)cc1 | 94.9%
5 | Cc1nc(Nc2ccc(NC(=S)Nc3ccccc3)cc2)nc2nc(Nc3cccc(Cl)c3)[nH]c(=O)c12 | 102%
6 | COc1ccc(-n2nnc(C(=O)NCCc3c[nH]c4ccc(F)cc34)c2C)cc1 | 102%
7 | COc1ccc(C2CC(c3ccccc3)=NN2c2nc(C)c(C(C)=O)s2)cc1 (stereo not given) | 103%
8 | Nc1ccc(CCCCc2ccccc2)c(Cl)c1 | 96.4%
9 | COc1ccc(NC(=O)C(=O)c2c[nH]c3ccc(F)cc23)cc1 | 97.4%
10 | COC(=O)Nc1nc2ccc(C(=O)C3CC3)cc2[nH]1 | 8.13% (active)
11 | O=C1CC(c2ccc3c(c2)OCO3)Nc2cc3c(cc21)OCO3 (stereo not given) | 1.16% (active)
12 | Cc1ccc(S(=O)(=O)NN/C(N)=N\S(=O)(=O)c2cc(C)c(Cl)cc2SCc2ccccc2)cc1 | 104%
13 | N#Cc1c(-c2ccccc2)nc(SCC2CO2)nc1N1CCOCC1 (stereo not given) | 84.9%
14 | C=C(C)[C@@H]1CC[C@]2(CNCCO)CC[C@]3(C)[C@H](CC[C@@H]4[C@@]5(C)CCC(N)[C@@](C)(CO)[C@@H]5CC[C@]43C)[C@@H]12 (stereo not given in full) | -96.1% (active)
15 | NS(=O)(=O)Oc1ccc(NC(=O)C23CC4CC(CC(C4)C2)C3)cc1Cl | 91.1%
16 | O=C(O)c1ccccc1C(=O)Nc1ccc(Cl)cc1 | 93.9%
17 | COc1ccc(C2=NC(=O)NC2c2ccc(OC)cc2)cc1 (stereo not given) | 63%
18 | COc1cccc(CCC2CCCN(c3cc(C)nc(N)n3)C2)c1 (stereo not given) | 18.2%
19 | Cc1nc(Nc2ccccn2)sc1C(=O)/C=C/c1ccc(Br)cc1 | 84.7%
20 | O=C1Nc2ccccc2/C1=N/N=C/c1c[nH]c2ccccc12 | 76.8%

Row | SMILES | growth
21 | Clc1cnc(Nc2ccc(OCCN3CCCC3)cc2)nc1NCc1ccco1 | 46.1%
22 | Cc1cc(N2CCCCC2)nc(N(CCNc2ccnc3cc(Cl)ccc23)Cc2ccccn2)n1 | 48.8%
23 | COc1ccc(-c2cc(-c3ccc(Nc4nc(Nc5ccccc5)nc(Nc5ccc(Cl)cc5)n4)cc3)nc(N)n2)cc1 | 60.7%
24 | COc1cc(C(=O)/C=C/c2c(-c3ccc(F)cc3)nc3ncccn23)cc(OC)c1OC | 30.5%
25 | COc1ccc(/C(C)=N/NS(=O)(=O)c2ccc(C)cc2)cc1OC | 103%
26 | CN(CCC(=O)/C(=C\c1ccccc1)c1ccc(Cl)cc1)Cc1ccccc1 | 58.7%
27 | CCC(O)(C(c1ccccc1)c1ccccn1)C(c1ccccc1)c1ccccn1 (stereo not given) | 106%
28 | C=C(CNCCc1ccc(O)cc1)[C@@H]1CC[C@]2(COC3CCCCO3)CC[C@]3(C)[C@H](CC[C@@H]4[C@@]5(C)CCC(N)C(C)(C)[C@@H]5CC[C@]43C)[C@@H]12 (stereo not given in full) | -97.9% (active)
29 | Cc1cc(NS(=O)(=O)c2ccccc2)c(OS(=O)(=O)c2ccccc2)cc1C | 102%
30 | CC(C)OCCCNCC(=O)Nc1ccc(S(=O)(=O)c2ccc(NC(=O)CNCCCOC(C)C)cc2)cc1 | 82.4%
31 | O=C(Nc1cccc2[nH]c(C(F)(F)F)nc12)c1cc(Cl)ccc1Cl | -47.5% (active)
32 | CC1(C)N=C(N)N=C(N)N1c1ccc(Cl)c(Cl)c1 | 25.2%
33 | O=c1[nH]c(NCc2nnnn2-c2ccc(Br)cc2)nc2sc3c(c12)CCCC3 | 99.5%
34 | CC(C)(C)c1ccc(C(=O)Nc2sc3c(c2C(N)=O)CCC(=O)C3)cc1 | -81.2% (active)
35 | N#Cc1c(NC(=O)c2cccc(C(F)(F)F)c2)sc2c1CCC(=O)C2 | -95.6% (active)
36 | O=C(Nc1ccccc1)c1sc(-c2cccc(C(F)(F)F)c2)cc1O | 18.4%
37 | Nc1ccc(S(=O)(=O)Nc2ccsc2-c2nc(-c3ccccc3)no2)cc1 | 65.9%
38 | O=C1CCC(N2C(=O)c3cccc(NCCCC4CCN(CCNC(=O)c5cc6c(o5)C(=O)c5ccccc5C6=O)CC4)c3C2=O)C(=O)N1 (stereo not given) | -99.4% (active)
39 | C[C@@H]1CC[C@@H]2[C@@H]1[C@H](OC(=O)/C=C/c1ccccc1)[C@]1(C3CCCCC3)C[C@@H](NC(=O)CO)[C@@]2(C)O1 | 104%
40 | COc1cc(C2CC(c3ccc(Nc4nc(Nc5ccc(F)cc5)nc(Nc5ccc(Cl)cc5)n4)cc3)=NN2C(C)=O)cc(OC)c1OC (stereo not given) | 60.1%
